# Laboratory results from PubChem BioAssay (NCATS).
# Inconclusive results are not listed.
# Test: qHTS for identification of novel therapeutic agents for treatment of microphthalmiaassociated transcription factor (MiT) renal cell carcinoma (RCC) (AID 1963991);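 further: curves scaled with 100% = DMSO viability and 0% = empty wells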
# Conditions: TFE3-RCC UOK109 viability, CellTiter-Glo, 48 h; measured here: UOK109 Z-AUC; stronger effect = lower value
# Summary of the method: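 UOK109/UOK124/UOK145 (TFE3 fusions, three partners); 500 cells/well; MIPE v4.0, 1912 cpds, 11 conc.; 48 h, 37 C; CellTiter-Glo, 15 min RT; lum. Norm.: DMSO 100%, empty 0%.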
row,SMILES,z-score
1,CC(C)OC(=O)[C@H](C)N[P@](=O)(OC[C@H]1O[C@@H](n2ccc(=O)[nH]c2=O)[C@](C)(F)[C@H]1O)Oc1ccccc1,0.488
2,Cc1cn([C@@H]2O[C@H](CO)[C@@H](O)[C@H]2F)c(=O)[nH]c1=O,0.17
3,C=CC(=O)Nc1ccc2ncnc(Nc3ccc(OCc4cccc(F)c4)c(Cl)c3)c2c1,-2.47
4,COc1ccc(C=Cc2cc(OC)c(OC)c(OC)c2)cc1NC(=O)[C@H](N)CO,-2.33
5,CC(C)C[C@H](NC(=O)CNC(=O)c1cc(Cl)ccc1Cl)B1OC(=O)CC(CC(=O)O)(C(=O)O)O1 (stereo not given in full),-1.14
6,C[C@@H]1[C@H](C)CC[C@]2(C(=O)O)CC[C@]3(C)C(=CC[C@@H]4[C@@]5(C)C[C@@H](O)[C@H](O)[C@@](C)(CO)[C@H]5CC[C@]43C)[C@@H]12,0.114
7,COC(=O)[C@@H]1CC2=CC(=O)CC[C@]2(C)[C@@]23O[C@@H]2C[C@@]2(C)[C@H](CC[C@@]24CCC(=O)O4)[C@@H]13,0.222
8,O=C(O)C(=O)Nc1cccc(C2=NN=N[N]2)c1,0.225
9,C[N+]1(C)[C@@H]2C[C@@H](OC(=O)C(O)(c3cccs3)c3cccs3)C[C@H]1[C@@H]1O[C@@H]12,0.526
10,OCCN1C[C@H](O)[C@@H](O)[C@H](O)[C@@H]1CO,0.705
11,CN[C@H](CC(C)C)C(=O)N[C@H]1C(=O)N[C@@H](CC(N)=O)C(=O)N[C@@H]2C(=O)N[C@H]3C(=O)N[C@H](C(=O)N[C@H](C(=O)O)c4cc(O)cc(O)c4-c4cc3ccc4O)[C@H](O)c3ccc(c(Cl)c3)Oc3cc2cc(c3O[C@@H]2O[C@H](CO)[C@@H](O)[C@H](O)[C@@H]2O[C@H]2C[C@](C)(N)[C@H](O)[C@H](C)O2)Oc2ccc(cc2Cl)[C@H]1O,0.508
12,C=C1CCC2[C@](C)(CO)C(O)CC[C@]2(C)C1CC=C1C(=O)OCC1O (stereo not given in full),0.432
13,COC[C@H](NC(=O)c1cnc(C)s1)C(=O)N[C@@H](COC)C(=O)N[C@@H](Cc1ccccc1)C(=O)[C@@]1(C)CO1,-1.27
14,C[C@H]1O[C@H](O[C@H]2[C@H](O)[C@@H](O)[C@@H](O[C@H]3[C@H](O)[C@@H](O)C(O)O[C@H]3CO)O[C@H]2CO)[C@H](O)[C@@H](O)[C@H]1N[C@H]1C=C(CO)[C@@H](O)[C@H](O)[C@@H]1O (stereo not given in full),0.975
15,CNC(=O)Nc1ccc(-c2nc(N3CC4CCC(C3)O4)c3cnn(C4CCC5(CC4)OCCO5)c3n2)cc1,-1.43
16,C=C1C[C@@]2(O)O[C@@]3(C[C@H]2C(C)C)[C@H](C)CC[C@H]13,0.729
17,CC(=O)OCC(=O)[C@@]12N=C(C)O[C@H]1C[C@H]1[C@@H]3CCC4=CC(=O)C=C[C@]4(C)[C@@H]3[C@@H](O)C[C@@]12C,0.415
18,CCCCCCCCCCCCCCCC(=O)OC[C@@H](NC(=O)C(Cl)Cl)[C@H](O)c1ccc([N+](=O)[O-])cc1,1.8
19,COc1cc([C@@H]2c3cc4c(cc3[C@H](O)[C@H]3COC(=O)[C@@H]23)OCO4)cc(OC)c1OC,-1.41
20,CC(=O)N[C@H]1[C@@H]([C@H](O)[C@H](O)CO)OC(C(=O)O)=C[C@@H]1N=C(N)N,0.312
21,NC(=O)c1ncn([C@@H]2O[C@H](CO)[C@@H](O)[C@@H]2O)c1O,0.702
22,CS(=O)(=O)N1CCc2c(-c3cnc(N)nc3)nc(N3CCOCC3)nc21,-2.02
23,Cc1onc(-c2ccccc2)c1C(=O)N[C@@H]1C(=O)N2[C@@H](C(=O)O)C(C)(C)S[C@@H]12,2.05
24,COc1ccc(Nc2cc(-c3cnc(N)nc3)nc(N3CCOCC3)n2)cn1,-1.16
25,CCC[C@H]1C[C@H](C(=O)N[C@@H]([C@@H]2O[C@@H](SC)[C@@H](O)[C@@H](O)[C@@H]2O)[C@H](C)Cl)N(C)C1,0.606
26,CC(C)(O)[C@H]1CC[C@@](C)([C@H]2[C@@H](O)C[C@@]3(C)[C@@H]4C[C@H](O[C@@H]5O[C@H](CO)[C@@H](O)[C@H](O)[C@@H]5O)[C@H]5C(C)(C)[C@@H](O[C@@H]6OC[C@@H](O)[C@H](O)[C@@H]6O)CC[C@@]56C[C@@]46CC[C@]23C)O1,0.913
27,CC(C)(C)[C@H](NC(=O)c1ccc(N)c(Cl)c1)C(=O)N1CCC[C@@H]1C(=O)N[C@H](C#N)CC(=O)O,1.53
28,CC(=O)NC(CS)C(=O)O (stereo not given),0.609
29,N#CNC(=NCCCCCCOc1ccc(Cl)cc1)Nc1ccncc1,-0.809
30,Cc1ccc(O)c(C(CCN(C(C)C)C(C)C)c2ccccc2)c1 (stereo not given),0.603
